High-throughput results from PubChem.
Most compounds without a hit are left out; they make up all but 11% or so of the library.
Pf growth 48h: Primary qHTS for delayed death inhibitors of the malarial parasite plastid, 48 hour incubation; P. falciparum luciferase growth in erythrocytes, 48 h; Potency, µM (top dose mostly 28.7 µM), hits mostly inhibitors; hit rate 5.9% among 310,000; AID 504832, 2011
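Compounds are pin-transferred into medium, infected erythrocytes (2% hematocrit, 0.1% parasitemia final) are added, and plates sit one parasite generation at 37 C in 5% CO2. Detection reagent is then added and luminescence measured.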
HCV inh: qHTS Assay for Inhibitors of Hepatitis C Virus (HCV); Huh7.5.1 HCVcc-Cre infection, luciferase reporter, 44 h; Potency, µM (top dose mostly 41.8 µM), hits mostly inhibitors; hit rate 3.4% among 340,000
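Infectious HCVcc-Cre (~0.5 moi) was added to cells just after compound, with cells seeded 4 h earlier at 1,000 per well. Luciferase activity after 44 h culture reported infection; substrate was incubated 15 min at room temperature before reading.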
AMA1 RON2 block: qHTS for Inhibitors of AMA1-RON; Towards Development of Antimalarial Drug Lead: Primary Screen; AID 720542, 2013; Plasmodium falciparum AMA1 (3D7) - RON2 peptide interaction; hit rate 0.2% among 360,000; Potency, µM (series often up to 58.2 µM), most hits filed as inhibitors; AlphaScreen AMA1-biotinylated RON2 peptide binding; further: nearly all actives have a fitted effect of over 45% in size
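AMA1 (3D7) with his tag at 25 nM final met compounds first, then biotinylated RON2 peptide at 25 nM; detection used donor plus acceptor beads, 10 µg/mL apiece, read by AlphaScreen after 30 min at room temperature.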
Pf growth 96h: Primary qHTS for delayed death inhibitors of the malarial parasite plastid, 96 hour incubation. AID 504834, 2011. Potency, µM (titrated, usually from 28.7 µM), usual class: inhibitors. hit rate 6.9% among 320,000. P. falciparum luciferase reporter growth, 96 h
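Infected RBCs, 2% Hct / 0.05% parasitemia final; luciferase-reporter P. falciparum; cpd 96 h, 37 C, 5% CO2; luciferase detection reagent; luminescence.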
AmpC inh no detg: qHTS Inhibitors of AmpC Beta-Lactamase (assay without detergent). AmpC nitrocefin hydrolysis, absorbance 480 nm, 0.0001% Triton. Potency, µM (series often up to 57.1 µM), hits mostly inhibitors. hit rate 0.52% among 330,000. AID 485341, 2010; further: nearly all actives have a fitted effect of over 20% in size
Target sequence (P00811 whole entry, looked up): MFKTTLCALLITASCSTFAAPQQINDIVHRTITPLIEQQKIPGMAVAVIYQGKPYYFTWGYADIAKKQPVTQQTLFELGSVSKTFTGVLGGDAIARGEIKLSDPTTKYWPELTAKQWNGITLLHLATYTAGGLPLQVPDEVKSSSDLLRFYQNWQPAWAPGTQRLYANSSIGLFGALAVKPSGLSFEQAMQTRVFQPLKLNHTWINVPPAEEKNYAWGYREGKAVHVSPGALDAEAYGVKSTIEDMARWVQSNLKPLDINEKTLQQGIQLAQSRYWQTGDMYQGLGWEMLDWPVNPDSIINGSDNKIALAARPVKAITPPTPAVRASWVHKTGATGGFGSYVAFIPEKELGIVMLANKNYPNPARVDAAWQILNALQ
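AmpC (5.3 nM in the dispensed reagent) in 20 mM phosphate pH 7.0 with 0.01% (detergent screen) or 0.0001% Triton X-100 was preincubated with compounds for 15 min at room temperature. Nitrocefin was then added from an 800 uM solution, and hydrolysis was followed at 480 nm.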
AmpC detergent: qHTS Inhibitors of AmpC Beta-Lactamase (assay with detergent) | P00811 | AmpC hydrolysis of nitrocefin, absorbance 480 nm, 0.01% Triton | Potency, µM (top dose mostly 114 µM), usual class: inhibitors | hit rate 0.041% among 370,000 | AID 485294, 2010; further: nearly all actives have a fitted effect of over 25% in size
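AmpC (5.3 nM in the dispensed reagent) in 20 mM phosphate pH 7.0 with 0.01% (detergent screen) or 0.0001% Triton X-100 was preincubated with compounds for 15 min at room temperature. Nitrocefin was then added from an 800 uM solution, and hydrolysis was followed at 480 nm.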
Hits are given with their value; - = inactive; ? = inconclusive; . = no result given; [ ] = another dose, or the depositor's remark. The call rests on the fitted dose curve; in most records, active means well fitted curve in the direction sought with a large enough effect; inconclusive means small, poorly fitted or top-dose-only effect, or another doubt; inactive means no such curve, though single readings can be large; an effect the other way counts as inactive or inconclusive.

SMILES	Pf growth 48h	HCV inh	AMA1 RON2 block	Pf growth 96h	AmpC inh no detg	AmpC detergent
COc1ccc(-c2c(C)nn3c(C)cc(C)nc23)cc1	-	11µM	-	-	-	-
O=c1[nH]c(=S)n(C2CC2)c(O)c1/C=N/Nc1ccccc1	-	-	-	-	13µM	-
COc1cc(C(=O)OCC(=O)NC(=O)NCc2ccccc2)ccc1OC(F)F	-	-	-	-	-	-
CC1(OC(=O)CCc2ccccc2)C(=O)C=C2C=C(c3ccc(C#N)cc3)N(Cc3ccccc3)C=C2C1=O (centres undefined)	?	-	-	?	-	-
COc1ccc(NC(=O)C(=O)NCC(c2ccco2)N2CCc3ccccc3C2)cc1OC (centres undefined)	11.7µM	?	-	?	-	-
CCN(C(=O)c1nn(-c2ccc(C)cc2)c(=O)c2c1c1ccccc1n2C)c1ccc(F)cc1	.	.	.	.	.	-
O=S(=O)(c1ccccc1)c1nc(-c2ccco2)oc1NCc1ccccc1	.	-	-	8.28µM	-	?
COCCCn1c(-c2ccccc2Cl)n[nH]c1=S	-	-	-	1.9µM	-	-
Cc1cc(NC(=O)CSCC(=O)N(c2cccc(Cl)c2)C(C(=O)NC2CCCCC2)c2ccc(O)c(O)c2)no1 (centres undefined)	?	-	-	9.3µM	-	-
CCc1ccc(/C=C2/Sc3ccccc3N(CC(=O)NCC3CCCO3)C2=O)cc1 (centres undefined)	-	10µM	-	?	-	?
Cc1ccc(-n2ncc3c(N4CCN(CCO)CC4)ncnc32)cc1Cl	.	.	.	.	.	-
CC(C)c1ccc(OCC(=O)Nc2ccc3oc(=O)ccc3c2)cc1	-	?	-	3.3µM	-	-
Cc1cc2n(n1)CCCN2C(=O)Nc1cccc(C)c1C	.	.	.	.	.	-
Cc1ccc2ncc3c(-c4ccccc4)nn(CC(=O)NC4CCCCC4)c3c2c1	.	.	.	.	.	-
Cc1ccc(NC(=O)c2ccc(N3CCOCC3)c([N+](=O)[O-])c2)cc1S(=O)(=O)N1CCOCC1	?	3.55µM	-	?	-	-
CCOc1ccccc1C(=O)Nc1cc(Cl)ccc1O	3.3µM	7.1µM	-	.	?	-
O=C(Cc1ccc(Nc2nc3ccc(Br)cc3[nH]2)cc1)NCCc1cccs1	1.9µM	?	-	3.3µM	-	-
O=C(NCc1cc([N+](=O)[O-])ccc1O)c1cccnc1Sc1ccccc1	?	-	-	11.7µM	-	-
Nc1c(C(=O)Nc2ccc(F)cc2)nnn1-c1cccc(C(F)(F)F)c1	-	-	-	9.3µM	-	-
O=c1c2ccccc2nc(-c2ccco2)n1Cc1ccccc1	-	-	-	?	.	-
C[C@@H](C(=O)NCCc1c[nH]c2ccccc12)[C@H]1C[C@]1(C)[C@H](NC(=O)OCc1ccccc1)c1ccccc1	13µM	?	-	9.3µM	-	-
Cc1ccccc1OCC(=O)Nc1nnc(-c2ccncc2)s1	-	-	-	15µM	-	-
CC1=Nc2ccccc2/C1=C/c1c(O)n(C)c(=O)[nH]c1=O	-	-	-	-	-	-
O=C(Nc1ccccc1C(=O)NCCCN1CCOCC1)c1ccc(F)cc1	-	-	-	-	-	-
Cc1ccc(C)c(N2CCN(CCCNC(=O)c3cnn(-c4ccccc4Cl)c3C3CCN(C(=O)OC(C)(C)C)CC3)CC2)c1	.	.	.	.	.	-
SMILES	Pf growth 48h	HCV inh	AMA1 RON2 block	Pf growth 96h	AmpC inh no detg	AmpC detergent
CC12CCC(=O)N1C(C(=O)Nc1ccccc1N1CCCC1)CS2 (centres undefined)	.	?	-	.	.	.
CC(C)(C)NC(=O)C(c1ccncc1)N(Cc1cccs1)C(=O)Cn1nnc(-c2cccs2)n1 (centres undefined)	2.9µM	?	-	?	-	-
COc1cccc(NC(=O)C(=O)NCC(c2ccco2)N2CCc3ccccc3C2)c1 (centres undefined)	11.7µM	?	-	?	-	-
CC(=O)N1CCOc2ccc(S(=O)(=O)N3CCCC(C)C3)cc21 (centres undefined)	-	-	-	12µM	-	-
CCNC(=S)NNC(=O)c1cc(-c2cccnc2)nc2ccccc12	-	-	-	-	-	-
CCc1ccc(NC(=O)N(CCOC)C2CCN(C(C)=O)CC2)cc1	-	-	-	.	-	-
Cc1ccc(S(=O)(=O)N2CCCCC2)cc1C(=O)N(C)CC(=O)Nc1ccc(Cl)c(C(F)(F)F)c1	?	?	-	?	-	-
C=CCn1c(O)c(N=Nc2ccccc2)c2ccccc21	-	-	-	-	-	-
CCOC(=O)c1c(CN(C)C)n(C)c2c(O)c(N=NC(N)=O)c3ccc(Br)cc3c12	0.41µM	?	-	-	-	-
O=S(=O)(NCc1csc(-c2cccnc2)n1)c1ccc(F)cc1	-	-	-	-	-	-
O=C(NCc1cccnc1)c1ccc(-c2ccc(Cl)cc2)o1	-	?	-	-	-	-
Cc1sc2ncnc(Sc3nnnn3-c3ccc(Cl)cc3)c2c1C	8.3µM	-	-	?	-	-
CC(C)CCNC(=O)CSc1nc2ccccc2nc1Cc1ccccc1	.	.	.	.	.	-
CC(C)(C)OC(=O)CN1C(=O)C(Sc2n[nH]c(-c3ccccc3)n2)CCc2ccccc21 (centres undefined)	?	-	-	1.5µM	-	-
CC1(C)CC(C(CCN(Cc2ccccc2)C(=O)c2ccco2)c2ccc(F)cc2)CCO1 (centres undefined)	12µM	?	-	1.5µM	-	-
Cc1cc(C)nc(NC(=O)c2cc(-c3ccc4c(c3)OCO4)nc3ccccc23)c1	?	.	-	?	-	-
c1ccc(-n2nnnc2Sc2ncnc3sc4c(c23)CCCC4)cc1	?	-	-	1.7µM	-	?
Cc1ccc(-c2nnc(Nc3ccc(Cl)c(Cl)c3)c3ccccc23)cc1S(=O)(=O)NCCO	.	.	.	.	.	-
CCOC(=O)c1c(NC(=O)c2cc(CC)on2)sc(C)c1C	.	.	.	.	.	-
O=[N+]([O-])c1cccc(-c2cc3cccc[n+]3cc2-c2cccc([N+](=O)[O-])c2)c1	0.52µM	-	-	0.17µM	-	-
Cc1cccc(N2CCN(C(=O)COc3cc(=O)n(C)c4ccccc34)CC2)c1C	12µM	?	-	?	-	-
Cc1ccc2nc(-c3ccccc3)cc(C(=O)N3CC(C)OC(C)C3)c2c1 (centres undefined)	10µM	-	-	?	-	?
O=C1c2ccccc2NC(c2cccc([N+](=O)[O-])c2)N1O (centres undefined)	?	?	-	8.3µM	-	-
COc1ccccc1C1(CC(=O)N2CCCCC2)CCOC(C(C)C)C1 (centres undefined)	.	-	-	14.7µM	-	-
